This note sets out measurements from PubChem BioAssay (Tox21).

A number with no mark means an inactive call. Inconclusive results are not listed. The source made the active and inactive calls. Unless noted, calls come from the whole dose curve; as a rule, active = well fitted curve in the direction sought with a large enough effect in the repeat runs; inconclusive = weak or mixed curves; inactive = no such curve, though single readings can be large; an effect the other way counts as inactive or inconclusive.

Assay [1] in a line: qHTS assay to identify small molecule agonists of the sonic hedgehog signaling (Shh) pathway (AID 1259368; calls by dose curve;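 note: NIH/3T3-derived 3T3Gli1-Luc cells carrying a stable Gli1-driven firefly luciferase reporter; series mostly up to about 92 µM; nearly all actives have a fitted effect of over 15% in size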). In a few lines:
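Steps: seed 3T3 Gli1-Luc cells, incubate 4 hr at 37 C, pin-transfer compounds in DMSO alongside a positive control, incubate 24 hr, add luciferase detection reagent, wait 30 min at room temperature, read luminescence.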
Background: In qHTS, concentration-response curves come from the screen itself.

The nature of assay [2]: qHTS assay to identify small molecule antagonists of the sonic hedgehog signaling (Shh) pathway (AID 1259369; calls by dose curve; note: nearly all actives have a fitted effect of over 45% in size; note: potency is the fitted concentration of half-maximal effect). The procedure, abridged: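 Inhibition of Shh signalling is measured as reduced Gli1-response-element firefly luciferase output in an NIH/3T3-derived stable reporter clone stimulated with conditioned medium for 24hr.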
Assay [3] addresses Estrogen receptor beta (Homo sapiens) (UniProt Q92731). Description: qHTS assay to identify small molecule agonists of the estrogen receptor beta (ER-beta) signaling pathway (AID 1259377; active = well fitted activation curve with a large enough effect in the signal ratio in the repeat runs, not every such curve was filed as active; the % refers to the signal ratio). In a few lines: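 A UAS-controlled beta-lactamase reporter in ER-beta-UAS-bla HEK293T cells reports receptor activation. Compounds act for 16 hr at 37C in 2% charcoal-stripped serum, and a FRET substrate is read by fluorescence after 2 hours.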

Assay [4] has the same target. Description: qHTS assay to identify small molecule antagonists of the estrogen receptor beta (ER-beta) signaling pathway (AID 1259378; active = well fitted inhibition curve with a large enough effect in the signal ratio in the repeat runs, not every such curve was filed as active; the % refers to the signal ratio; note: potency is the fitted concentration of half-maximal effect). The procedure, abridged: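 Antagonist mode: compounds added to beta-lactamase reporter HEK293T ER-beta-UAS cells stimulated with E2 (1nM final), 16 hr at 37C. LiveBLAzer B/G FRET substrate, 2 hours room temperature, fluorescence read-out.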

The nature of assay [5]: qHTS assay to identify small molecule agonists of the estrogen receptor beta (ER-beta) signaling pathway - cell viability counter screen (AID 1259380). Note: nearly all actives have a fitted effect of over 30% in size. The procedure, abridged: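 Same-well viability counter screen. Cells: ER-beta-UAS-bla HEK293T, plated 6 hr before compound, in 2% charcoal-stripped FBS. Compound exposure 16 hr, 37C; viability by CellTiter-Glo luminescence after 30 min at room temperature.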

Assay [6] addresses Androgen receptor (Homo sapiens) (UniProt P10275). Description: qHTS assay to identify small molecule agonists of the androgen receptor (AR) signaling pathway in the presence of an antagonist (AID 1259381; calls by dose curve; note: nearly all actives have a fitted effect of over 15% in size). In a few lines:
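Cells are MDA-kb2 (human breast carcinoma, MMTV-luc, AR/GR responsive). Nilutamide is present at 3.0uM final throughout; compounds are added at 15 concentrations and incubated 16hr at 37C before ONE-Glo luminescence detection.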

A short description of assay [7]: qHTS assay to identify small molecule antagonists of the estrogen receptor beta (ER-beta) signaling pathway - cell viability counter screen (AID 1259382).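 Note: HEK293T cells carrying ER-beta-UAS-bla reporter stimulated with estradiol; series mostly up to about 92 µM; nearly all actives have a fitted effect of over 55% in size.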 The procedure, abridged: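 Following a 6 hr plating period, HEK293T cells carrying a UAS-driven beta-lactamase reporter under ER-beta control received compounds and 1nM E2 (final). After 16 hr at 37C and 2 hr substrate loading, CellTiter-Glo luminescence indicated viability.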

The nature of assay [8]: qHTS assay to identify small molecule agonists or antagonists of the thyroid stimulating hormone receptor (TSHR) signaling pathway - wild type cell line counter screen (AID 1259384; calls by dose curve). In a few lines:
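Counter screen in untransfected Hek293: compounds (15-point titration, triplicate) plus phosphodiesterase inhibitor Ro20-1724 added after 18 h plating; 30 min RT. Intracellular cAMP via competitive d2/cryptate immunoassay, 1 h incubation.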

Assay [9] concerns the target Thyrotropin receptor (Homo sapiens) (UniProt P16473). Description: qHTS assay to identify small molecule antagonists of the thyroid stimulating hormone receptor (TSHR) signaling pathway (AID 1259385; calls by dose curve; note: nearly all actives have a fitted effect of over 20% in size). The procedure, abridged:
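Antagonist mode: compound-treated TSHR-expressing HEK293 cells were stimulated with 1.5 ng/mL TSH (final) in presence of Ro20-1724 for 30 min at RT. HTRF cAMP detection after 1 h; each compound tested at 15 concentrations, triplicate.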

A short description of assay [10]: qHTS assay to identify small molecule agonists of the estrogen receptor alpha (ER-alpha) signaling pathway in the presence of an antagonist - cell viability counter screen (AID 1259386).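 Note: series mostly up to about 92 µM; cells exposed to compounds for 22 h at 37 °C before the viability read; nearly all actives have a fitted effect of over 30% in size.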 In a few lines:
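Cells are starved of estrogens for 5 days in charcoal-stripped serum, seeded for 24hr and co-treated with ICI-182,780 (10.0nM final) and test compounds. After 22hr at 37C, viability is read as CellTiter-Fluor fluorescence.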

Assay [11] concerns the target Progesterone receptor (Homo sapiens) (UniProt P06401). Description: qHTS assay to identify small molecule agonists of the progesterone receptor (PR) signaling pathway (AID 1346784; calls by dose curve; note: nearly all actives have a fitted effect of over 30% in size). The procedure, abridged:
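Agonist mode, quantitative HTS format in a HEK 293T line expressing a UAS-controlled beta-lactamase reporter; 16 hr compound exposure at 37C in 2% charcoal-stripped FBS, then LiveBLAzer B/G FRET fluorescence.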

For assay [12] the target is unchanged. Description: qHTS assay to identify small molecule antagonists of the progesterone receptor (PR) signaling pathway (AID 1346795; active = well fitted inhibition curve with a large enough effect in the signal ratio in the repeat runs, not every such curve was filed as active; the % refers to the signal ratio; note: potency is the fitted concentration of half-maximal effect). In a few lines: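 HEK293T PR-UAS-bla reporter cells in charcoal-stripped serum (2%) received compound after a 6 hr settling period, followed by R5020 agonist at 1 nM final; 16 hr incubation preceded the FRET substrate step and fluorescence measurement.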

Assay [13] in a line: qHTS assay to identify small molecule antagonists of the progesterone receptor (PR) signaling pathway - cell viability counter screen (AID 1346798). Note: series mostly up to about 92 µM; nearly all actives have a fitted effect of over 50% in size. In a few lines: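 Same-well multiplex: after 16 hr at 37C with compound and R5020 stimulation, HEK293T cells carrying a UAS-bla reporter received LiveBLAzer substrate (2 hr RT), then CellTiter-Glo (30 min RT) for luminescent viability.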

The nature of assay [14]: qHTS assay to identify small molecule antagonists of the TGF-beta/Smad signaling pathway - cell viability counter screen (AID 1346824). Note: nearly all actives have a fitted effect of over 50% in size. The procedure, abridged:
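Cytotoxicity counter-screen run in the same wells as the beta-lactamase Smad reporter read: CellTiter-Glo luminescence after 30 min at room temperature. HEK 293T SBE-bla cells had 5 hr compound exposure at 37 C with TGF-beta1 (0.25 ng/mL stock).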

Assay [15] is described as follows: qHTS assay to identify small molecule agonists of the TGF-beta/Smad signaling pathway - cell viability counter screen (AID 1346829). Note: top concentration of the series differs between compounds; nearly all actives have a fitted effect of over 45% in size. In a few lines: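 Tox21 qHTS format: SBE-bla HEK 293T cells treated with DMSO-dissolved compounds for 5 hr; CellTiter-Glo luminescence after 30 min at room temperature.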
Assay [16] is described as follows: qHTS assay to identify small molecule agonists of the TGF-beta/Smad signaling pathway (AID 1346859; active = well fitted activation curve with a large enough effect in the signal ratio in the repeat runs, not every such curve was filed as active; the % refers to the signal ratio; note: series mostly up to about 77 µM). In a few lines:
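Smad-responsive beta-lactamase reporter cells (HEK 293T) received compounds from DMSO stocks after overnight attachment, were incubated 5 hr, then treated 2 hr with FRET substrate before dual-emission fluorescence measurement (405 nm excitation).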

Assay [17] has as its target Thyrotropin-releasing hormone receptor (Homo sapiens) (UniProt P34981). Description: qHTS assay to identify small molecule antagonists of the thyrotropin-releasing hormone receptor (TRHR) signaling pathway (AID 1346877; active = well fitted inhibition curve with a large enough effect in the repeat runs, not every such curve was filed as active; note: series mostly up to about 51 µM). In a few lines: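 Cells (TRHR-HEK293) are plated and kept 18 h at 37 °C/5% CO2. A calcium-sensitive dye is added for 2 h, compound follows for 5 min at room temperature, and TRH is then given at 1 nM final.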

The nature of assay [18]: qHTS assay to identify small molecule agonists of the androgen receptor (AR) signaling pathway in the presence of an antagonist - cell viability counter screen (AID 1259379).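 Note: MDA-kb2 human breast cancer cells carrying an MMTV luciferase reporter; series mostly up to about 92 µM; nearly all actives have a fitted effect of over 25% in size.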 In a few lines: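 Fluorescence from CellTiter-Fluor, added after 15 hr and read 1 hr later, gave cell viability. Cells were MDA-kb2 exposed to compounds (15 concentrations) in the presence of 3.0uM nilutamide at 37C, 0% CO2.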

Assay [19] concerns the target Estrogen receptor (Homo sapiens) (UniProt P03372). Description: qHTS assay to identify small molecule agonists of the estrogen receptor alpha (ER-alpha) signaling pathway in the presence of an antagonist (AID 1259383; calls by dose curve; note: top concentration of the series differs between compounds; nearly all actives have a fitted effect of over 15% in size). In a few lines:
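Cells are hormone-deprived for 5 days (charcoal-stripped FBS, no phenol red), plated for 24hr, spiked with 10.0nM ICI-182,780, then dosed at 15 concentrations. After 22hr at 37C, ONE-Glo luminescence reports ERE-luciferase activity.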

Assay [20] is described as follows: qHTS assay to identify small molecule agonists of the progesterone receptor (PR) signaling pathway - cell viability counter screen (AID 1346799; calls by dose curve; note: nearly all actives have a fitted effect of over 45% in size). In a few lines: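 Counter screen for cytotoxicity: compound-treated PR-UAS-bla HEK293T cells (16 hr, 37C, 5% CO2) were assayed with CellTiter-Glo, luminescence measured after 30 min at room temperature.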

Sequence of Progesterone receptor (Homo sapiens) (P06401 whole entry, looked up): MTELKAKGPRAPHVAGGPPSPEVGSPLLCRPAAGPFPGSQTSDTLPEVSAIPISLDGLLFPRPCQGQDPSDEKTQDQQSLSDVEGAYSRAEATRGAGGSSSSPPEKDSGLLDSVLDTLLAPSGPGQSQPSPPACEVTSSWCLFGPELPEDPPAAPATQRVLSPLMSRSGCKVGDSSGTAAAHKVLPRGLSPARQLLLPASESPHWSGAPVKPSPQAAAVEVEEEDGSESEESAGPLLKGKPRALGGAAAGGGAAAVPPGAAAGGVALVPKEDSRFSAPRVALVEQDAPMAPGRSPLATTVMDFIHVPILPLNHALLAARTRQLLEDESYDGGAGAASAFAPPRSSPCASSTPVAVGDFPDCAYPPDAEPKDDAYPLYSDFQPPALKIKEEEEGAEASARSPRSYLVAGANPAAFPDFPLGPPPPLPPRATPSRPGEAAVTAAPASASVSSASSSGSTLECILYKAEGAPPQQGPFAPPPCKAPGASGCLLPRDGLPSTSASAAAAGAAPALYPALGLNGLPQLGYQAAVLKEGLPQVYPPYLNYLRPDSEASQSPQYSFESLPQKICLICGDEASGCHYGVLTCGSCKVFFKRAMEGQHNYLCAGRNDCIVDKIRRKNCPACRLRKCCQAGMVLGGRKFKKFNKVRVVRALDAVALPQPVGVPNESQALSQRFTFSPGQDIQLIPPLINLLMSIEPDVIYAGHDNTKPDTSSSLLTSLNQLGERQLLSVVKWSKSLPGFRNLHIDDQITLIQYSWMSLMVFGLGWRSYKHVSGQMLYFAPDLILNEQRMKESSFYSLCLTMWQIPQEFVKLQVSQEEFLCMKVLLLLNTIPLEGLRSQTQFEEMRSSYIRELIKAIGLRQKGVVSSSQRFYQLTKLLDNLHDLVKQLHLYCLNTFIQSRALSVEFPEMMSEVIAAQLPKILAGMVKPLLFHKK
Sequence of Estrogen receptor (Homo sapiens) (P03372 whole entry, looked up): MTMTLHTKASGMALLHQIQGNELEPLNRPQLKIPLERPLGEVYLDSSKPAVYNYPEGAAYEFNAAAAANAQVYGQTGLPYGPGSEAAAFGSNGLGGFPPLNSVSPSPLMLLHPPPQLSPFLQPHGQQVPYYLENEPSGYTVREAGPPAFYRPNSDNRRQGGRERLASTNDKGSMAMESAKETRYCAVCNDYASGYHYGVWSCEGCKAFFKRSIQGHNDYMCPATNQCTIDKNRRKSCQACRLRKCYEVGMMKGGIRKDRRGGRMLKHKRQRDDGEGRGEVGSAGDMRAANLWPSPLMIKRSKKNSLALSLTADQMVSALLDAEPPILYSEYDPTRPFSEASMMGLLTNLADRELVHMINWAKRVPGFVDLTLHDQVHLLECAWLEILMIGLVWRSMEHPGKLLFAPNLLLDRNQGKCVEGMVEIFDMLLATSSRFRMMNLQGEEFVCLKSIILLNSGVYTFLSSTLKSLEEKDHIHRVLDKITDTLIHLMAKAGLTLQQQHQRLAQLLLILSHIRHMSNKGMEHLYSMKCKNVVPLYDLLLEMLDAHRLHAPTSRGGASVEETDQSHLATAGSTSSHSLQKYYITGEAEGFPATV
Sequence of Thyrotropin receptor (Homo sapiens) (P16473 whole entry, looked up): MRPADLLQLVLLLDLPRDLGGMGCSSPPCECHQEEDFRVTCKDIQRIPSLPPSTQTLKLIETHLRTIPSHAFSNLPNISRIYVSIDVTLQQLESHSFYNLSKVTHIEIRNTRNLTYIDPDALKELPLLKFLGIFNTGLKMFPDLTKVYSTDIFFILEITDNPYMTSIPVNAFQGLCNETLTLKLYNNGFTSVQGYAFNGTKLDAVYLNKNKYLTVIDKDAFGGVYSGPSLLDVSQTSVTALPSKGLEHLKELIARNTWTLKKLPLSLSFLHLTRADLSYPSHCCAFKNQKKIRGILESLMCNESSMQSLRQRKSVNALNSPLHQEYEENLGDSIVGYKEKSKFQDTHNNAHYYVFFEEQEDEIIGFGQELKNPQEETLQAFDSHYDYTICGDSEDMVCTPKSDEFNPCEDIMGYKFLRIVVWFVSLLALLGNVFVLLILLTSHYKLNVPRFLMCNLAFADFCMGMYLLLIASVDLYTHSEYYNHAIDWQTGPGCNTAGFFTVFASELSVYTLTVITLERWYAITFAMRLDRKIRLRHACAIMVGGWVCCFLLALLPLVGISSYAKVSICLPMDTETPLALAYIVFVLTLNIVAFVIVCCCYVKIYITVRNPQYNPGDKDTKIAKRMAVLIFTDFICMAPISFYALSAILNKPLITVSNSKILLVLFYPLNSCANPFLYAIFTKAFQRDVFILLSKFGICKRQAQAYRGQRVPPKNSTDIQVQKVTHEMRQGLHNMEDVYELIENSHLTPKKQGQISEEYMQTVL
Sequence of Thyrotropin-releasing hormone receptor (Homo sapiens) (P34981 whole entry, looked up): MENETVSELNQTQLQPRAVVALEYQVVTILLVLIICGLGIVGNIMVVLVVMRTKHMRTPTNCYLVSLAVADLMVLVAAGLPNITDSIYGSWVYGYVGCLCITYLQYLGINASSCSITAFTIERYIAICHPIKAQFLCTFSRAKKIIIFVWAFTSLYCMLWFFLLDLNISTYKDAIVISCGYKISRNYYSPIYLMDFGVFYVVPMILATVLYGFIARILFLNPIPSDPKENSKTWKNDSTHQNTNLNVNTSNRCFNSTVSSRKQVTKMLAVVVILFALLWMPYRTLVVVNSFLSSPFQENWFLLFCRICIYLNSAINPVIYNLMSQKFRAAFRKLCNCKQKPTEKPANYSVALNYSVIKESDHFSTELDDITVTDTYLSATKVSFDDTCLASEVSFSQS
Sequence of Estrogen receptor beta (Homo sapiens) (Q92731 whole entry, looked up): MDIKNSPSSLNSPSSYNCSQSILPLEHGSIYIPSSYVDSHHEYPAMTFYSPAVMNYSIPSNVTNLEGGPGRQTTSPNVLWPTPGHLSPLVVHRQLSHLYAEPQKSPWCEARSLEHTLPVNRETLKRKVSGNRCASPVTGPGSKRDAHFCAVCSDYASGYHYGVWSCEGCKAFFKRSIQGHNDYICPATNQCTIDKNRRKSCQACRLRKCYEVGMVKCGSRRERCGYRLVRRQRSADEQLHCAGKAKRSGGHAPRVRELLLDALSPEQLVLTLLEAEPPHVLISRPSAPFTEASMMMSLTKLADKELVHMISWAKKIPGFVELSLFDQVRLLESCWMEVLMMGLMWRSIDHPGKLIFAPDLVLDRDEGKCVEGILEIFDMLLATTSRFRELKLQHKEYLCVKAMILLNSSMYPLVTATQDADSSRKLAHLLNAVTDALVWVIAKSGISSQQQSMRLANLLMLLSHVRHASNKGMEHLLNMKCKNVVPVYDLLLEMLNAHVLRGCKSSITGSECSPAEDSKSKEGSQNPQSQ
Sequence of Androgen receptor (Homo sapiens) (P10275 whole entry, looked up): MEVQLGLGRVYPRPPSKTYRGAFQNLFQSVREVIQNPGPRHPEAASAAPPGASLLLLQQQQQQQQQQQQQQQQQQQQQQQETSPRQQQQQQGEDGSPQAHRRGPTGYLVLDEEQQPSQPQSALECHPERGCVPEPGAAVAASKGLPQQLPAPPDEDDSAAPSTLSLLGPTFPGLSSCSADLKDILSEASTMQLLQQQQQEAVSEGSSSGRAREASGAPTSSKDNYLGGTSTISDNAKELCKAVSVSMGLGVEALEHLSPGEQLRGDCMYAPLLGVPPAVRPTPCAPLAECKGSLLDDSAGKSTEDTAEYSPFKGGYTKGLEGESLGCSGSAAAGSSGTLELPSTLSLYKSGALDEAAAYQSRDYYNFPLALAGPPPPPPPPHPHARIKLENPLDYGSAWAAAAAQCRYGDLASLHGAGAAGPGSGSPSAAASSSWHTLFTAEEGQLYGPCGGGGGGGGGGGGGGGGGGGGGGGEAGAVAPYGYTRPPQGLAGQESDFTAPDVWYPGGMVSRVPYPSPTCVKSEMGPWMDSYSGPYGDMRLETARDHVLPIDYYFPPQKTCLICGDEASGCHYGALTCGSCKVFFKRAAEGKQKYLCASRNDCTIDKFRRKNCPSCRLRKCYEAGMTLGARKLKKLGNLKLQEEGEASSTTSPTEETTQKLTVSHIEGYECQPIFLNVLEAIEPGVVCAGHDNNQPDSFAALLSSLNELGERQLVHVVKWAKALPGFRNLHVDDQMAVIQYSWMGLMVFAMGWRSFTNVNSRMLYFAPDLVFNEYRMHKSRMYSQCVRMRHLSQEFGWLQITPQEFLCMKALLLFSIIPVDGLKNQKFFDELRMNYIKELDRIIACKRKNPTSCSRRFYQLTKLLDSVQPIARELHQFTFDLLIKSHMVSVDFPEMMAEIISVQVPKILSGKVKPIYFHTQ

Take `CCCOCC(C)OCC(C)O` (configuration not stated): the Potency result in assay [1], in assay [2], in assay [4], in [5], in assay [6] and in assay [7] was “inactive” in each case. Further, the Potency entry in assay [9], in assay [11], in [12] and in assay [13] was “inactive” each time. For the same compound, the compound was classed as inactive in [3], in [8], in [10], in assay [14], in assay [15] and in assay [16]. Moreover, in assay [17], the compound was classed as inactive.
Consider `C/C=C1\C(=O)C[C@H]2[C@@H]3CCC4=CC(=O)CC[C@]4(C)[C@H]3CC[C@]12C`, for which the Potency entry in assay [1], in assay [18], in [5] and in assay [19] was “inactive” each time. For the same compound, the Potency in assay [2] is 5.99 µM (active); in assay [4] it was 26.8 µM (active). In addition, the result in assay [3], in [10], in assay [14] and in [15] was inactive.
On to `CCCc1ccc(N)cc1`, for which the Potency entry in assay [1], in assay [2], in assay [4], in [5], in assay [7] and in assay [19] was “inactive” throughout. Also, the Potency result in assay [9], in assay [11], in assay [12], in assay [13] and in assay [20] was “inactive” each time. In addition, the outcome in [3], in assay [8], in [10], in assay [14], in assay [15] and in assay [16] was inactive. Moreover, the result in assay [17] was inactive.
With `CC(C)(C)OC(=O)N1C[C@@H](F)C[C@H]1C(=O)O`, the Potency entry in assay [1], in [2], in [4], in assay [5], in assay [7] and in [19] was “inactive” in each case. For the same compound, the Potency result in [9], in assay [12], in assay [13] and in assay [20] was “inactive” in each case. Also, the compound was called inactive in assay [3], in [8], in [10], in assay [14], in [15] and in [16]. Further, the result in assay [17] was inactive.
Take `CSc1ccc(C=O)cc1`: the Potency entry in assay [1], in assay [2], in assay [4], in assay [18], in assay [5] and in [9] was “inactive” in each case. For the same compound, the Potency result in assay [11], in [12], in assay [13] and in assay [20] was “inactive” in each case. In addition, the call in assay [3], in assay [8], in assay [10], in [14] and in assay [16] was inactive.
Take `CCCCCCCCCCCCCCC`: the Potency entry in assay [1], in assay [2], in assay [4], in assay [18], in [9] and in assay [12] was “inactive” throughout. In assay [13], the Potency entry is “inactive”. For the same compound, the outcome in assay [3], in assay [10], in [14], in [15], in assay [16] and in assay [17] was inactive.
On to `O=C(O)/C=C/c1ccc(/C=C/C(=O)O)cc1`, for which the Potency result in assay [1], in assay [2], in assay [4], in assay [18], in [5] and in [7] was “inactive” in each case. The Potency result in assay [11], in assay [12] and in assay [13] was “inactive” each time. In addition, the compound was called inactive in [3], in assay [10], in assay [14], in [15], in assay [16] and in assay [17].
On to `O=[N+]([O-])c1ccc(Oc2ccc([N+](=O)[O-])cc2)cc1`, for which the Potency result in [1], in assay [2], in assay [4], in assay [18], in [5] and in [19] was “inactive” each time. The call in [3], in assay [10], in assay [14], in [15] and in assay [16] was inactive. Moreover, in assay [12], the Potency was 3.94 µM (active).
